These results are taken from the supplement of paper PMC13380429.

Unmarked numbers belong to inactive results.

This assay has as its system Vero E6 infected with SARS-CoV-2. The assay is described as follows: inhibition of SARS-CoV-2 cytopathic effect; higher = more antiviral protection, active = above 15. The note with it: 48 h. On the technique in general: Damage to the host cells serves as the signal in cytopathic effect assays.

Take `CCn1c(=O)c(-c2cc[nH]n2)cc2c(C)nc(N)nc21` [voxtalisib]: the “inhibition of SARS-CoV-2 cytopathic effect” value (from here on “inhibition”) is, setting by setting: (1 nM) 2.67%; (8.33 nM) 3.03%; (100 nM) 1.3%; (833.33 nM) 0.46%; (10000 nM) -4.32%.

With `Cn1nnc(-c2ccc(-c3ccc(N4C[C@H](CO)OC4=O)cc3F)cn2)n1` [tedizolid], the “inhibition” value reads like this: (1 nM) -0.87%; (8.33 nM) 1.38%; (100 nM) -1.69%; (833.33 nM) 0.43%; (10000 nM) -0.79%.

Take `Nc1ncnc2c1ncn2[C@@H]1O[C@H](COP(=O)(O)OP(=O)(O)OP(=O)(O)O)[C@@H](O)[C@H]1O`: the “inhibition” value runs as follows: (1 nM) -0.89%; (8.33 nM) -1.33%; (100 nM) -0.6%; (833.33 nM) 2.57%; (10000 nM) 2.48%.

Consider `NCC(O)c1ccc(O)cc1` (stereo not given) [octopamine], for which the “inhibition” value runs as follows: (1 nM) -3.66%; (8.33 nM) -1.96%; (100 nM) -2.91%; (833.33 nM) -4.12%; (10000 nM) 0.96%.

With `CN(Cc1ccccc1)C(=O)[C@H](Cc1ccc2ccccc2c1)NC(=O)[C@@H]1C[C@@H](O)CN1C(=O)c1cn(C)c2ccccc12`, the “inhibition” value is, setting by setting: (1 nM) 1.18%; (8.33 nM) 4.31%; (100 nM) 3.48%; (833.33 nM) 1.69%; (10000 nM) 1.87%.

As for `CC(C)C[C@H](NC(=O)[C@@H](O)[C@H](N)Cc1ccccc1)C(=O)O` [ubenimex], the “inhibition” value by setting is: (1 nM) -0.51%; (8.33 nM) -0.09%; (100 nM) 2.6%; (833.33 nM) 0.25%; (10000 nM) 1.71%.

As to `CCN(CC)CCN(Cc1ccc(-c2ccc(C(F)(F)F)cc2)cc1)C(=O)Cn1c(SCc2ccc(F)cc2)nc(=O)c2c1CCC2` [darapladib], the “inhibition” value by setting is: (1 nM) 1.47%; (8.33 nM) 1.73%; (100 nM) -1.85%; (833.33 nM) -2.02%; (10000 nM) -25.3%.

`COC(=O)C1=C(C)NC(C)=C(C(=O)OCCN2CCN(C(c3ccccc3)c3ccccc3)CC2)C1c1cccc([N+](=O)[O-])c1` (stereo not given) [manidipine]: the “inhibition” value runs as follows: (1 nM) 1.55%; (8.33 nM) 1.19%; (100 nM) -0.02%; (833.33 nM) 1.16%; (10000 nM) -7.15%.

Turning to `Cc1ccc(C[N+](C)(C)C)o1` [5-methylfurmethiodide], the “inhibition” value reads like this: (1 nM) -1.33%; (8.33 nM) -0.75%; (100 nM) -0.64%; (833.33 nM) -0.84%; (10000 nM) 0.7%.

Regarding `C/C(=C\c1csc(C)n1)[C@@H]1C[C@@H]2O[C@]2(C)CCC[C@H](C)[C@H](O)[C@@H](C)C(=O)C(C)(C)[C@@H](O)CC(=O)O1` [epothilone-B], the “inhibition” value (1 nM) was -1.66%; the “inhibition” value (8.33 nM) is -5.81%; the “inhibition” value (100 nM) is -4.92%; the “inhibition” value (833.33 nM) is -0.91%; the “inhibition” value (10000 nM) was -0.53%.

Regarding `N#Cc1cccc(C(=O)Nc2cc(-c3ccccc3)nn2-c2ccccc2)c1`, the “inhibition” value reads like this: (1 nM) 1.77%; (8.33 nM) 4.71%; (100 nM) 3.47%; (833.33 nM) 3.43%; (10000 nM) 1.98%.

Consider `N#C/C(=C\c1ccc(O)c(O)c1)C(=O)NCCCCc1ccccc1`, for which the “inhibition” value was 0.51% (1 nM); 1.37% (8.33 nM); 1.91% (100 nM); 0.14% (833.33 nM); -0.03% (10000 nM).

On to `CCCOc1ccc(C(=O)OCCN(CC)CC)cc1N` [proxymetacaine], for which the “inhibition” value was 1.69% (1 nM); 1.71% (8.33 nM); 2.25% (100 nM); 0.25% (833.33 nM); 2% (10000 nM).

As to `Clc1ccc(C(Cn2ccnc2)OCc2ccsc2Cl)c(Cl)c1` (stereo not given) [tioconazole], the “inhibition” value is 6.75% (1 nM); -2.6% (8.33 nM); 5.03% (100 nM); -4.33% (833.33 nM); -5.16% (10000 nM).

As to `C[C@]12C=CC(=O)C=C1CC[C@@H]1[C@@H]2[C@@H](O)C[C@@]2(C)[C@H]1CC[C@]2(O)C(=O)COP(=O)(O)O` [prednisolone-sodium-phosphate], the “inhibition” value runs as follows: (1 nM) -6.31%; (8.33 nM) -10%; (100 nM) -8.54%; (833.33 nM) -9.6%; (10000 nM) -4.78%.

Consider `CC(C)N(CCCNC(=O)Nc1ccc(C(C)(C)C)cc1)C[C@H]1O[C@@H](n2ccc3c(N)ncnc32)[C@H](O)[C@@H]1O`, for which the “inhibition” value was 4.48% (1 nM); 2.04% (8.33 nM); 4.36% (100 nM); -0.49% (833.33 nM); 0.43% (10000 nM).

As for `O=C(C1CCCCC1)N1CC(=O)N2CCc3ccccc3C2C1` (stereo not given) [praziquantel], the “inhibition” value (1 nM) was -1.8%; the “inhibition” value (8.33 nM) is 0.08%; the “inhibition” value (100 nM) was 1.39%; the “inhibition” value (833.33 nM) was 2.67%; the “inhibition” value (10000 nM) was 0.6%.

`NS(=O)(=O)C#Cc1ccccc1` [pifithrin-mu]: the “inhibition” value by setting is: (1 nM) 2.15%; (8.33 nM) 5.91%; (100 nM) 2.87%; (833.33 nM) 4.85%; (10000 nM) 22.5% (active).

On to `Cc1nnc(C(=O)NC(C)(C)c2nc(C(=O)NCc3ccc(F)cc3)c(O)c(=O)n2C)o1` [raltegravir], for which the “inhibition” value is 3.09% (1 nM); -0.27% (8.33 nM); 2.75% (100 nM); 1.2% (833.33 nM); 1.12% (10000 nM).
